A short description of assay [1]: Cell Viability - LYMP2-021 (AID 974).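 Also: compound exposure lasts 24 hours at 37 °C; % is scaled to controls: 0 for no effect and ±100 for the full control effect; nearly all actives have a fitted effect of over 55% in size.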 The method, boiled down: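 Human lymphoblastoid LYMP2-021 cells, 2500/well in complete medium, treated 24 hours at 37 C. Intracellular ATP by CellTiter-Glo luminescence (30 min, RT); AC50 from Hill fits of concentration-response.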
A short description of assay [2]: Cell Viability - LYMP2-023 (AID 975).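 Also: cellular ATP measured by luciferase luminescence as viability proxy; series mostly up to about 92 µM; plate controls were DMSO only for no effect and 92 µM tetraoctylammonium bromide control for full effect; nearly all actives have a fitted effect of over 55% in size.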 The method, boiled down: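 LYMP2-023 human lymphoblastoid cells, 2500/well, preincubated 5 hr at 37 C, then compound-treated 24 hr at 37 C in complete medium. CellTiter-Glo luminescence (ATP) after 30 min at room temperature; AC50 from Hill-equation fits; tetraoctylammonium bromide positive control.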
Assay [3] can be described thus: Cell Viability - LYMP2-025 (AID 976).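 Also: series mostly up to about 92 µM; plate controls were DMSO only for no effect and tetraoctylammonium bromide control for full effect.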 The method, boiled down: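 Human lymphoblastoid LYMP2-025 cells, 2500/well, exposed 24 h at 37 C in complete medium in 1536-well qHTS. Viability as cellular ATP by CellTiter-Glo luminescence; AC50 from Hill fits of concentration-response data.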
A short description of assay [4]: Cell Viability - LYMP2-002 (AID 977).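 Also: series mostly up to about 92 µM; compound exposure lasted 24 h at 37 °C; plate controls were DMSO only for no effect and 92 µM tetraoctylammonium bromide for full effect.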 The method, boiled down: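 Human lymphoblastoid LYMP2-002 cells, 2500 per well, exposed to compounds for 24 h at 37 C in complete medium; viability read as intracellular ATP by CellTiter-Glo luminescence, AC50 from Hill fits.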
Assay [5] is described as follows: Cell Viability - LYMP2-006 (AID 978). Also: series mostly up to about 92 µM; % is scaled to controls: 0 for no effect and ±100 for the full control effect; nearly all actives have a fitted effect of over 60% in size. In outline: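 Concentration-dependent loss of intracellular ATP in a human lymphoblastoid line after 24 hr treatment at 37 C was measured by CellTiter-Glo luminescence, with AC50 values obtained from standard Hill-equation modelling.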
Assay [6] is described as follows: Cell Viability - LYMP2-007 (AID 979).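 Also: cells exposed to compound for 24 h before reading; 0% = DMSO only and the negative end = 92 µM tetraoctylammonium bromide; nearly all actives have a fitted effect of over 60% in size.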 In outline:
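Human lymphoblastoid LYMP2-007 cells (2500/well) preincubated 5 h at 37 C, then treated 24 h at 37 C in complete medium. Viability by CellTiter-Glo ATP luminescence after 30 min at room temperature; AC50 from Hill fits.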

Assay [7] in a line: Cell Viability - LYMP2-008 (AID 980). Also: % is scaled to controls: 0 for no effect and ±100 for the full control effect; nearly all actives have a fitted effect of over 60% in size. The method, boiled down:
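LYMP2-008 lymphoblastoid cells (2500/well) plated 5 h, then treated 24 h at 37 C in complete medium. Viability read as intracellular ATP by CellTiter-Glo luminescence after 30 min at room temperature; AC50 from Hill fits.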

Assay [8] is described as follows: Cell Viability - LYMP2-010 (AID 981). Also: % is scaled to controls: 0 for no effect and ±100 for the full control effect; nearly all actives have a fitted effect of over 55% in size. The method, boiled down: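 Human lymphoblastoid LYMP2-010 cells (2500/well) treated 24 h at 37 C in complete medium; viability read as intracellular ATP by CellTiter-Glo luminescence. AC50 from Hill fits of concentration-response data; tetraoctylammonium bromide positive control.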
Assay [9] is described as follows: Cell Viability - LYMP2-012 (AID 982).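 Also: cellular ATP by luciferase luminescence where a drop means cytotoxicity; cells exposed to compound for one day before reading; 0% = DMSO only and full loss = 92 µM tetraoctylammonium bromide; nearly all actives have a fitted effect of over 55% in size.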
Assay [10] can be described thus: Cell Viability - LYMP2-014 (AID 983).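 Also: series mostly up to about 92 µM; plate controls were DMSO only for no effect and 92 µM tetraoctylammonium bromide for full effect; nearly all actives have a fitted effect of over 50% in size.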 In outline:
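LYMP2-014 human lymphoblastoid cells, 2500/well, treated 24 h at 37 C in complete medium; viability by CellTiter-Glo ATP luminescence after 30 min at room temperature. AC50 from Hill fits of qHTS concentration-response; tetraoctylammonium bromide positive control.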

A short description of assay [11]: Cell Viability - LYMP2-016 (AID 984). The method, boiled down: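 Acute toxicity in a Coriell human lymphoblastoid line is scored as loss of intracellular ATP over 24 h of treatment in complete medium. CellTiter-Glo signal is fitted across concentrations with the Hill equation to give AC50.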
A short description of assay [12]: Cell Viability - LYMP2-018 (AID 985).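 Also: compound exposure lasted 24 hr at 37 °C; plate controls were DMSO only for no effect and tetraoctylammonium bromide at 92 µM for full effect; nearly all actives have a fitted effect of over 50% in size.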 In outline: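 Human lymphoblastoid LYMP2-018 cells, 2500/well, settled 5 hr at 37 C then exposed to compound 24 hr at 37 C; intracellular ATP measured by CellTiter-Glo luminescence. AC50 from Hill-equation concentration-response fits.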
A short description of assay [13]: Cell Viability - LYMP2-020 (AID 986). The method, boiled down: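 Human lymphoblastoid LYMP2-020 cells (2500/well) preincubated 5 h at 37 C, then treated 24 h at 37 C. Viability measured as intracellular ATP by CellTiter-Glo luminescence after 30 min at room temperature; AC50 from Hill fits.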
Assay [14] can be described thus: Cell Viability - LYMP2-022 (AID 987). The method, boiled down:
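LYMP2-022 lymphoblastoid cells (2500/well, complete medium) were treated with compounds for 24 hours at 37 C; intracellular ATP was then read by CellTiter-Glo luminescence after 30 min at room temperature. AC50 values were derived from Hill-equation fits.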

The nature of assay [15]: Cell Viability - LYMP2-024 (AID 988).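 Also: plate controls were DMSO only for no effect and 92 µM tetraoctylammonium bromide for full effect; nearly all actives have a fitted effect of over 60% in size.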 The method, boiled down: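 Human lymphoblastoid LYMP2-024 cells (2500/well) rested 5 hr, then treated with compound for 24 hr at 37 C in complete medium. Viability was measured as intracellular ATP by CellTiter-Glo luminescence. AC50 values came from Hill-equation fits.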
Assay [16] can be described thus: Cell Viability - LYMP2-026 (AID 989). Also: % is scaled to controls: 0 for no effect and ±100 for the full control effect; nearly all actives have a fitted effect of over 50% in size. In outline:
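Human lymphoblastoid LYMP2-026 cells, 2500/well, exposed to compound 24 h at 37 C in complete medium. Viability as intracellular ATP by CellTiter-Glo luminescence; AC50 from Hill fits of qHTS concentration-response.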

Assay [17] is described as follows: Cell Viability - LYMP1-002 - Assay at 24 hr (AID 993). Also: % is scaled to controls: 0 for no effect and ±100 for the full control effect. In outline: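 Human lymphoblastoid LYMP1-002 cells (2500/well) treated 24 h at 37 °C; viability as intracellular ATP by CellTiter-Glo luminescence. Tetraoctylammonium bromide as positive control; AC50 from Hill-equation fits of qHTS concentration-response.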
Assay [18] is described as follows: Cell Viability - LYMP1-002 - Assay at 40 hr (AID 994). In outline: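 LYMP1-002 human lymphoblastoid cells (2500/well, complete medium) were treated with compounds for 40 hr at 37 C. Intracellular ATP was measured by CellTiter-Glo luminescence, and AC50 values came from Hill-equation fits of concentration-response data; tetraoctylammonium bromide was the positive control.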

Assay [19] can be described thus: qHTS assay for small molecule antagonists of peroxisome proliferator-activated receptor delta signaling (AID 588535; active = well fitted inhibition curve with a large enough effect in the signal ratio, with a control signal flat, not every such curve was filed as active; the % refers to the signal ratio;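 as to max response: cells co-treated with a PPAR-delta agonist as stimulator during compound exposure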). The note with it: HEK293T PPARd-UAS-bla, beta-lactamase FRET ratio, 18 h; 460 nm channel. The method, boiled down:
(§1)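 Antagonist-mode beta-lactamase reporter (GeneBLAzer PPAR-delta-UAS-bla) in HEK293T cells, 2% charcoal/dextran FBS, 4000 cells/well. Compound titrations, 18 h at 37 C; CCF4 ratio read, IC50 and efficacy from Hill fits.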
On the technique in general: In qHTS, concentration-response curves come from the screen itself.

The target in assay [20] is Peroxisome proliferator-activated receptor delta (Homo sapiens) (UniProt Q03181). Described as above. In outline: as §1
Peroxisome proliferator-activated receptor delta (Homo sapiens), sequence (Q03181 whole entry, looked up): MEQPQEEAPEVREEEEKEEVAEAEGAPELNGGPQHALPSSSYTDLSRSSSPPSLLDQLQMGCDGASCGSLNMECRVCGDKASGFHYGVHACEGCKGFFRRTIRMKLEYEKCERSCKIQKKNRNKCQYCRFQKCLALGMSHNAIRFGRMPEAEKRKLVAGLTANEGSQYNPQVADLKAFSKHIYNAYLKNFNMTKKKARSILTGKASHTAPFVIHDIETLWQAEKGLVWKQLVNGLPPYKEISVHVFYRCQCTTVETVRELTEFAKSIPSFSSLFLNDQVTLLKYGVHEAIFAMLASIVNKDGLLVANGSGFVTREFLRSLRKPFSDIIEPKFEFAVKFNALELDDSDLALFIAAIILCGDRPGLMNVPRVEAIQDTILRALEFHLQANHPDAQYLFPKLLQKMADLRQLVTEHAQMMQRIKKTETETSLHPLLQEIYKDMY

Results filed as inconclusive are left out. The source made the active and inactive calls. Unless noted, calls follow the shape of the dose curve; as a rule, active = well fitted cell-killing curve with a large enough effect; inconclusive = small, poorly fitted or top-dose-only effect; inactive = flat fitted curve, though single readings scatter.

Take `CO[C@H]1/C=C/O[C@@]2(C)Oc3c(C)c(O)c4c(O)c(c(/C=N/N5CCN(C)CC5)c(O)c4c3C2=O)NC(=O)/C(C)=C\C=C\[C@H](C)[C@H](O)[C@@H](C)[C@@H](O)[C@@H](C)[C@H](OC(C)=O)[C@@H]1C`: the compound was called inactive in assay [1], in [2], in assay [3], in [4], in assay [5] and in [6]. In addition, the call in assay [7], in [8], in assay [9], in assay [10], in assay [11] and in assay [12] was inactive. In addition, the compound was classed as inactive in [13], in assay [14], in [15], in assay [16], in [17] and in assay [18]. Also, the compound was called inactive in [20]. Also, the max response in assay [19] turned out to be 91.2%.

The record behind these values is PubChem BioAssay (NCATS).
